Data from PubChem BioAssay AID602393 (Broad Institute, 2012).
Screen size: about 350,000 compounds; about 7,000 (2%) were called active. The sample holds actives, similar compounds and a random draw of the others, so the mix is not that of the screen. Rule as the data show it: active = activation above about 40%; inconclusive = no clear call, values can overlap the other calls; inactive = below that.

Experiment: raisers of Bmi1 knock-in reporter signal – mouse ES cells, Bmi1 luciferase knock-in, single point, esBAF inhibitor project, primary screen (AID 602393);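 also: 0% = median of the plate's neutral control wells and 100% = double that signal; a rise in the Bmi1 reporter signal indicates esBAF inhibition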
Conditions: 24 h, at 12.5 µM, active compounds read high, 100% = twice the neutral-well signal

SMILES	reporter increase
CCc1cccc(C)c1NC(=O)COC(=O)CC1CCCC1	2.51% (inactive)
CSc1ccccc1OCc1cc(C(=O)N2C[C@H]3CC[C@H]2C3)no1	87.7% (active)
O=C(N[C@H]1CC[C@@H](CCNC(=O)C2CCC2)O[C@@H]1CO)c1ccncc1	-1.2% (inactive)
COc1ccc(Cc2nc3ccc(C(=O)NCC4CCOCC4)cc3o2)cc1OC	21% (inactive)
CC(C)CC#Cc1cnc2c(c1)C(=O)N([C@@H](C)CO)C[C@@H](C)[C@@H](CN(C)S(=O)(=O)c1cccs1)O2	-1.12% (inactive)
Cn1c(SCC(=O)c2ccc(F)cc2)nnc1-c1ccccn1	39.1% (inactive)
COc1ccc(C(C)(O)c2nc(-c3ccc(C)c(C)c3)cs2)cc1 (stereo not drawn)	-1.35% (inactive)
Cc1ccc(N2CCN(/N=C/c3cccs3)CC2)cc1	13.6% (inactive)
O=C(CN1C(=O)COc2ccc(Cl)cc21)Nc1ccc(N2CCOCC2)cc1	-1.03% (inactive)
Cc1ccc(S(=O)(=O)N[C@H]2CC[C@H](CC(=O)NCc3ccccc3F)O[C@@H]2CO)cc1	-2.95% (inactive)
COc1ccc2nc(NC(=O)c3ccc(Br)s3)sc2c1	71.6% (active)
O=c1c2ccccc2nnn1CSc1nnnn1-c1ccccc1	57.4% (active)
CO[C@@H]1CN(C)C(=O)c2ccc(NS(C)(=O)=O)cc2OC[C@@H](C)N(CC2CC2)C[C@@H]1C	1.93% (inactive)
COc1cccc(NC(=O)COc2cccnc2[N+](=O)[O-])c1	20% (inactive)
C[C@@H]1CN([C@@H](C)CO)S(=O)(=O)c2ccc(/C=C/c3ccccc3)cc2O[C@@H]1CN(C)C(=O)Nc1cc(F)ccc1F	2% (inactive)
CNC(=O)C[C@H]1CC[C@H]2[C@@H](COc3ccc(NC(=O)c4cccc(OC)c4)cc3C(=O)N2C)O1	4.25% (inactive)
COc1ccccc1-c1nnc(SCC(=O)Nc2ccccc2)o1	50.9% (active)
C[C@H](CO)N1C[C@H](C)[C@@H](CN(C)CC2CC2)OCCCC[C@H](C)Oc2ccc(NC(=O)Nc3ccccc3)cc2C1=O	2.38% (inactive)
CCCCOC(=O)c1[nH]c(C)c(C(=O)OC)c1C	78.5% (active)
Cc1ccc(S(=O)(=O)Nc2ccc3c(c2)C(=O)N([C@@H](C)CO)C[C@H](C)[C@@H](CN(C)C(=O)Cc2ccccc2)OCCCC[C@H](C)O3)cc1	0.836% (inactive)
C[C@H](CO)N1C[C@H](C)[C@@H](CN(C)Cc2cccc3c2OCCCO3)OCc2cn(nn2)CCCC1=O	-0.925% (inactive)
Cc1ccc(S(=O)(=O)N2CCN(C(=O)COC(=O)c3c(C)noc3C)CC2)c(C)c1	0.794% (inactive)
O=C(NCc1ccccn1)Nc1ccc(Cl)cc1	21.5% (inactive)
O=c1c2c(nc3n1CCCCC3)sc1c(O)cccc12	-22.9% (inactive)
CC(=O)Nc1ccc(S(=O)(=O)Nc2ccc(N3CCOCC3)c(F)c2)cc1	0.869% (inactive)

SMILES	reporter increase
C[C@H]1CN([C@@H](C)CO)S(=O)(=O)c2ccc(C3=CCCC3)cc2O[C@@H]1CN(C)Cc1ccccc1	1.2% (inactive)
C[C@H](CO)N1C[C@H](C)[C@@H](CN(C)Cc2ccncc2)OCCCC[C@H](C)Oc2ccc(NS(=O)(=O)c3ccc(Cl)cc3)cc2C1=O	0.433% (inactive)
O=C(Cn1nnc(-c2ccccc2)n1)NC(=O)NC1CCCC1	-2.48% (inactive)
COc1ccc(/C=N/NC(=O)C2CC2)c(OC)c1OC	-5.72% (inactive)
COCC1CCCN(C(=O)c2ccc3oc(C(C)C)nc3c2)C1 (stereo not drawn)	21.9% (inactive)
COc1ccccc1N1CCN(C(=O)Cn2nnc(-c3cccs3)n2)CC1	3.41% (inactive)
Cc1noc(C)c1S(=O)(=O)Nc1ccc2c(c1)C(=O)N([C@H](C)CO)C[C@@H](C)[C@@H](CN(C)C(=O)C1CCCCC1)OCCCC[C@@H](C)O2	5.24% (inactive)
O=C(C[C@H]1C=C[C@H](NS(=O)(=O)c2ccc(F)cc2)[C@H](CO)O1)NCc1ccncn1	0.952% (inactive)
O=C(NCC[C@@H]1CC[C@@H](NC(=O)Nc2cc(F)ccc2F)[C@H](CO)O1)Nc1ccc(Cl)cc1	38.7% (inactive)
O=C(COC(=O)Cc1ccc(Cl)cc1Cl)NCc1ccco1	-12.6% (inactive)
CC(=O)c1cc(C#N)c(SCC(=O)Nc2nccs2)nc1C	64.7% (active)
O=C(CN1CCCSc2ccccc21)N1CCN(S(=O)(=O)c2cccc(F)c2)CC1	2.16% (inactive)
COc1cccc(-c2cc3nc4c(c(N5CCC6(CC5)OCCO6)n3n2)CCCC4)c1	42.7% (active)
Cc1ccccc1NC(=S)NC(=O)Cc1ccc(Cl)cc1	5.51% (inactive)
CCC(=O)N1C[C@H](C)[C@H](OC)CN(C)C(=O)c2ccc(NC(=O)c3cnccn3)cc2OC[C@@H]1C	-10.3% (inactive)
C[n+]1cc(-c2ccccc2)oc1-c1ccccc1	51.8% (active)
CN(Cc1ccccc1)c1nc2c(c(=O)[nH]c(=O)n2C)n1CCSc1nc2ccccc2[nH]1	5.78% (inactive)
CC1CN(Cc2ccccc2)C(=S)NC1=O (stereo not drawn)	2.98% (inactive)
CNC[C@H]1Oc2ccc(NS(=O)(=O)c3ccccc3)cc2CC(=O)N([C@H](C)CO)C[C@@H]1C	-1.73% (inactive)
C=CCc1c(C)nc2cc(-c3ccccc3)[nH]n2c1=O	34.3% (inactive)
Cc1noc(C)c1CCC(=O)N1CCCC(CO)(Cc2ccccc2)C1 (stereo not drawn)	73.8% (active)
C[C@H](CO)N1C[C@H](C)[C@H](CN(C)C(=O)CCC(F)(F)F)OCCCC[C@H](C)Oc2ccc(NS(=O)(=O)c3ccc(F)cc3)cc2C1=O	-0.446% (inactive)
CCC(=O)Nc1ccc2c(c1)C(=O)N(C)[C@@H]1CC[C@@H](CC(=O)N[C@@H](C)c3ccccc3)O[C@@H]1CO2	-1.27% (inactive)
CNC(=O)c1csc(-c2ccccc2)n1	13.5% (inactive)
Cc1ccc(-c2csc(NC(=O)c3cccs3)n2)cc1	53.5% (active)

SMILES	reporter increase
CCOc1ccc2[nH]c(=S)sc2c1	27.8% (inactive)
Cc1cccc(CSc2nnc(C)c(=O)n2N)c1	-7.26% (inactive)
COc1cccc(C(=O)NNC(=O)c2cccc(F)c2)c1	46.1% (active)
CCC(=O)N1[C@@H]2CN(C(=O)Nc3ccc(Cl)cc3)c3ccccc3[C@@H]2[C@@H]1CO	7.74% (inactive)
CNC[C@H]1Oc2cc(-c3cccnc3)ccc2S(=O)(=O)N([C@@H](C)CO)C[C@H]1C	3.67% (inactive)
COc1cccc(-c2ccc3n(c2=O)C[C@H]2[C@H](CO)[C@@H](C(=O)NC4CCCC4)[C@@H]3N2C)c1	3.16% (inactive)
Cc1ccc(N2C(=O)SC(N(CC(=O)O)c3ccc(C)cc3)C2=O)cc1 (stereo not drawn)	-3.76% (inactive)
CCOc1ncccc1C(=O)OCC(=O)c1c[nH]c2ccccc12	5.19% (inactive)
CN(C)C(=O)C[C@H]1CC[C@@H](NC(=O)Nc2cccc(F)c2)[C@H](CO)O1	-0.909% (inactive)
CN1c2ccc(-c3ccccc3F)cc2[C@H]2[C@H](CCN2C(=O)Nc2cc(F)ccc2F)[C@H]1CO	7.83% (inactive)
C[C@@H]1CN([C@H](C)CO)C(=O)c2cc(NC(=O)Cc3ccccc3)ccc2O[C@@H](C)CCCCO[C@H]1CN(C)C(=O)Cc1ccccc1	4.79% (inactive)
CCCNC(=O)N1[C@H](CO)[C@H]2c3ccccc3N(C(=O)Nc3cccc(Cl)c3)C[C@H]21	-0.3% (inactive)
CN(C)CC(=O)Nc1ccc2c(c1)[C@@H]1C[C@H](CC(=O)NCC3CC3)O[C@@H](CO)[C@@H]1O2	5.49% (inactive)
COc1cc(Cl)ccc1OCc1cc(C(=O)N(C)CCc2c(C)n[nH]c2C)no1	14.1% (inactive)
CCOC(=O)c1ccc(NC(=O)CNC(=O)c2ccco2)cc1	-2.33% (inactive)
Cc1ccccc1-c1nnn(CC(=O)c2ccc(S(=O)(=O)N3CCCC3)cc2)n1	5.35% (inactive)
Cc1cccc(N2C(=O)SC(N(CC(=O)O)c3cccc(C)c3)C2=O)c1 (stereo not drawn)	51.9% (active)
COCC(=O)N(C)C[C@H]1[C@@H](c2ccc(-c3cccnc3)cc2)[C@H](CO)N1C(C)=O	3.19% (inactive)
COCc1cccc(-c2csc(C(O)c3ccc(F)cc3)n2)c1 (stereo not drawn)	49.8% (active)
Cc1noc(C)c1NC(=O)Nc1ccc2c(c1)C(=O)N([C@H](C)CO)C[C@H](C)[C@H](CN(C)Cc1ccc(C(=O)O)cc1)OCCCC[C@H](C)O2	-3.6% (inactive)
CCS(=O)(=O)Nc1ccc2c(c1)C(=O)N(C)C[C@@H](OC)[C@@H](C)CN(C(=O)COC)[C@H](C)CO2	-2.28% (inactive)
CC(C)(C)OC(=O)N1CCC(C(=O)Nc2cccc(C(=O)NCCc3ccccc3)c2)CC1	24.1% (inactive)
CC(C)NC(=O)N(C)C[C@H]1Oc2ncc(C#CC3CC3)cc2C(=O)N([C@H](C)CO)C[C@@H]1C	-3.17% (inactive)
